Screening data as filed in PubChem.
ssDAF12 agonist: activators of S. stercoralis DAF-12 nuclear receptor; HEK293 ssDAF-12/GRIP1 lit1-tk-luc reporter, luminescence; % of 3 µM dafachronic acid response; activation, % at 6.8 µM; hit rate 1% among 370,000;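 active = activation above the mean over all tested compounds plus 3 SD, cut at about 0.9% in these data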;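 note: 0% = DMSO-only wells and 100% = 3 µM delta7-dafachronic acid wells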
FXN GAA850 act: increases GAA850 frataxin promoter reporter activity. HEK293 lucGAA850 FXN promoter luciferase reporter, 24 h; percent of 10 µM SAHA response. hit rate 0.56% among 360,000. activation, % at 6 µM. AID 540364;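 active = activation above the average of all compounds screened plus 3 SD, cutoff fixed separately per campaign, cut at about 7.5% in these data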;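 note: 0% = DMSO wells and 100% = 10 µM SAHA wells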
DAX1 inh-1: inhibits human nuclear receptor DAX1; inhibition, % at 6.75 µM; HEK293 Gal4-DAX1 luciferase reporter, luminescence; hit rate 0.99% among 340,000; P51843;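 active = inhibition above the mean over all tested compounds plus 3 SD, cut at about 4.2% in these data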;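 note: 0% = DAX1-transfected cells with DMSO and 100% = empty-vector control cells with DMSO; inhibition shows as a rise in luminescence from relieved DAX1 repression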
Target sequence (P51843 207-470 limits assumed): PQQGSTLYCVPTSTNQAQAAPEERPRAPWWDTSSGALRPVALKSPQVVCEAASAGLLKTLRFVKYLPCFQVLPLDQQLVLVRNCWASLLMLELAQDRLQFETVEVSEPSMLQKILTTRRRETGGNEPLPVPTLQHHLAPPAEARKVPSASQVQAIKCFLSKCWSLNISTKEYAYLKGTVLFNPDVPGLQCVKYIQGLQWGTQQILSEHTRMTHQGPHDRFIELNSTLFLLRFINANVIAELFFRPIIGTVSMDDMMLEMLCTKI
DAX1 inh-2: DAX1 (NR0B1) inhibition, primary screen; HEK293T StAR-luciferase reporter, SF-1/DAX-1 repression relief; inhibition, % at 6.8 µM; hit rate 1.1% among 370,000; AID 652010;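 active = inhibition above the mean over all tested compounds plus 3 SD, cut at about 3.6% in these data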;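 note: 0% = DAX-1 cells with DMSO and 100% = cells lacking DAX-1 with DMSO; higher inhibition means more luminescence from relief of DAX-1 repression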
hgDAF-12 ag: activates the H. glycines DAF-12 receptor ligand-binding domain; HEK293 GAL4-hgDAF12 UAS-luciferase reporter, agonist luminescence; normalized to butyrate control; activation, % at 6.8 µM; hit rate 1.8% among 370,000; AID 687014;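 active = activation above a cutoff set at the mean of all screened compounds plus 3 SD, cut at about 10% in these data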;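 note: 0% = DMSO wells and 100% = sodium butyrate wells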
hcDAF12 agonist: activates DAF-12 receptor from parasite H. contortus. hit rate 1.4% among 370,000. activation, % at 6.8 µM. AID 652067. HEK293 hcDAF-12 lit1-tk-luc reporter, luminescence; 0% DMSO, 100% Δ7-dafachronic acid;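 active = activation above the mean of all tested compounds plus 3 SD, cut at about 5.5% in these data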;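 note: 100% = response to 3 µM Δ7-dafachronic acid high control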
hgDAF12 ag: confirmation of H. glycines DAF-12 agonists | activation, % at 6.8 µM | HEK293 GAL4-hgDAF12 luciferase reporter, agonist mode; percent of butyrate response | shares compounds with hgDAF-12 ag | hit rate 80% among 3,300;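 active = mean activation over triplicate wells above the hit cutoff derived from the earlier primary screen, cut at about 11% in these data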;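 note: 0% = DMSO low control and 100% = 2 mM sodium butyrate high control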
LXRb DAF12 ctr: LXR-beta agonism as DAF-12 counter-screen; shares compounds with hgDAF-12 ag; HEK293 Gal4-LXR luciferase reporter, 24 h; activation, % at 6.8 µM; 3,300 tested, under 10 active;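 active = mean activation of the triplicate above a set limit carried over from the primary screen, none filed active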
Target sequence (P55055 whole entry, looked up, the tested form may be a part): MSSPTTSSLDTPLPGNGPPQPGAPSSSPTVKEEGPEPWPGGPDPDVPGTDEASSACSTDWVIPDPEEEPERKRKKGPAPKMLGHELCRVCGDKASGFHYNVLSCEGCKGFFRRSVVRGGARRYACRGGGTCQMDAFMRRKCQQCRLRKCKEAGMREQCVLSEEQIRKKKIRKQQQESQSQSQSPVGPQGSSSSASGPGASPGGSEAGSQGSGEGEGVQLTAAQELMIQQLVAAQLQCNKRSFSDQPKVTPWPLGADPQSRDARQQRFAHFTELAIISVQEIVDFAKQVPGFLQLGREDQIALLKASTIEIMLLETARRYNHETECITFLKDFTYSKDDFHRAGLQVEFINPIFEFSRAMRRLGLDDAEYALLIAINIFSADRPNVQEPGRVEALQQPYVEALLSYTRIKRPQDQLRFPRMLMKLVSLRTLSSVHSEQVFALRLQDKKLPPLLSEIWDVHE
* = called active by the depositor. Sampled rows, rich in hits. Any-hit rate of the full collection: about 4.5%.

Results for Cc1ccccc1NC(=O)c1ccc(OCC(=O)Nc2ccccc2F)cc1 ?
ssDAF12 agonist: -2; FXN GAA850 act: 1; DAX1 inh-1: 0; DAX1 inh-2: -1; hgDAF-12 ag: -1; hcDAF12 agonist: -2

How did CC(=O)c1c(C)[nH]c(C(=O)COC(=O)CCSc2ccccc2)c1C do in these assays?
ssDAF12 agonist: -1; FXN GAA850 act: 1; DAX1 inh-1: 0; DAX1 inh-2: -1; hgDAF-12 ag: -4; hcDAF12 agonist: 1

How did C/C(=N\O)C(C)(C)Nc1cccc(Br)c1 do in these assays?
ssDAF12 agonist: -1; FXN GAA850 act: -1; DAX1 inh-1: -1; DAX1 inh-2: 0; hgDAF-12 ag: -2; hcDAF12 agonist: -1

What do the screens show for `Cc1c(C(=O)NCC2CCCO2)oc2ccc3c(c12)C(=O)CC(C)(C)O3` (configuration not stated)?
ssDAF12 agonist: 0; FXN GAA850 act: 5; DAX1 inh-1: 0; DAX1 inh-2: 1; hgDAF-12 ag: 17*; hcDAF12 agonist: 5; hgDAF12 ag: 12*; LXRb DAF12 ctr: 1

What do the screens show for `NC(=O)c1cccnc1Nc1cccc([N+](=O)[O-])c1`?
ssDAF12 agonist: 0; FXN GAA850 act: 3; DAX1 inh-1: 4.3*; DAX1 inh-2: 3; hgDAF-12 ag: 14*; hcDAF12 agonist: 3; hgDAF12 ag: 9; LXRb DAF12 ctr: 0

Results for O=C(CSc1nc2ccccc2nc1N1CCOCC1)NCc1ccc(Cl)cc1Cl ?
ssDAF12 agonist: -2; DAX1 inh-2: -1; hgDAF-12 ag: 2; hcDAF12 agonist: 1

What do the screens show for `Nc1ccc2c(c1)Cc1cc(N)c(Cl)cc1-2`?
ssDAF12 agonist: 0; FXN GAA850 act: 2; DAX1 inh-1: 3; DAX1 inh-2: 2; hgDAF-12 ag: 15*; hcDAF12 agonist: 4; hgDAF12 ag: 12*; LXRb DAF12 ctr: 0

What do the screens show for `N/C(=N\N=C\c1ccc(O)c(O)c1)c1nonc1N`?
ssDAF12 agonist: 0; FXN GAA850 act: 2; DAX1 inh-1: 3; DAX1 inh-2: 1; hgDAF-12 ag: 15*; hcDAF12 agonist: 2; hgDAF12 ag: 6; LXRb DAF12 ctr: 0

How did Nc1nc(-c2ccc3c(c2)CCCC3)cs1 do in these assays?
ssDAF12 agonist: 0; FXN GAA850 act: 3; DAX1 inh-1: 1; DAX1 inh-2: 2; hgDAF-12 ag: 16*; hcDAF12 agonist: 2; hgDAF12 ag: 11*; LXRb DAF12 ctr: 1

What do the screens show for `CC(C)=CCC[C@@]1(C(=O)O)[C@@H]2C/C=C(\C)CC/C=C(\C)CC[C@H]1[C@]1(CC2)CO1`?
ssDAF12 agonist: -1; DAX1 inh-2: 0; hgDAF-12 ag: -3; hcDAF12 agonist: 1

Results for COC(=O)[C@]12C[C@H](CC(=O)N3CCN(C(=O)c4ccco4)CC3)C(=O)N(Cc3ccco3)C1=C[C@H](C(C)C)O[C@@H]2C1CC1 ?
ssDAF12 agonist: -1; DAX1 inh-2: -1; hgDAF-12 ag: -3; hcDAF12 agonist: -2

Results for O=C1NC(=Nc2ccccc2)S/C1=C/c1cccs1 ?
ssDAF12 agonist: 0; FXN GAA850 act: 5; DAX1 inh-1: 3; DAX1 inh-2: 1; hgDAF-12 ag: 15*; hcDAF12 agonist: 3; hgDAF12 ag: 10; LXRb DAF12 ctr: 0

What do the screens show for `N=c1oc2cc(O)ccc2cc1C(=O)Nc1ccc(Br)cc1`?
ssDAF12 agonist: 0; FXN GAA850 act: 4; DAX1 inh-1: 4; DAX1 inh-2: 1; hgDAF-12 ag: 4; hcDAF12 agonist: 0

How did O=C(COc1ccc(F)cc1)c1ccc2c(c1)CCCC2 do in these assays?
ssDAF12 agonist: 0; FXN GAA850 act: 7; DAX1 inh-1: 1; DAX1 inh-2: 2; hgDAF-12 ag: 14*; hcDAF12 agonist: 2; hgDAF12 ag: 13*; LXRb DAF12 ctr: 1

What do the screens show for `C[C@H]1[C@H](NC(=O)c2cccc(C(F)(F)F)c2)CC[C@@]23CCCN2C(=O)CCC[C@@H]13`?
ssDAF12 agonist: -2; hgDAF-12 ag: -4; hcDAF12 agonist: 0

Results for COc1ccc(OCc2cc(C(=O)NC3Cc4ccccc4C3)no2)c(Cl)c1 ?
ssDAF12 agonist: 0; FXN GAA850 act: 1; DAX1 inh-1: -1; DAX1 inh-2: -1; hgDAF-12 ag: 15*; hcDAF12 agonist: 2; hgDAF12 ag: 2; LXRb DAF12 ctr: 0

What do the screens show for `C#CCNC(=O)C[C@H]1C[C@@]2(C(=O)OC)C(=C[C@H](C(C)(C)C)O[C@@H]2C)N(Cc2ccco2)C1=O`?
ssDAF12 agonist: -1; DAX1 inh-2: 0; hgDAF-12 ag: -2; hcDAF12 agonist: 0

Results for Oc1ccccc1-c1nnc(COc2ccccc2)o1 ?
ssDAF12 agonist: 0; FXN GAA850 act: 1; DAX1 inh-1: 2; DAX1 inh-2: 1; hgDAF-12 ag: 14*; hcDAF12 agonist: 2; hgDAF12 ag: 8; LXRb DAF12 ctr: 0

Results for O=c1c2ccccc2nnn1CSc1ccccc1 ?
ssDAF12 agonist: -1; FXN GAA850 act: 3; DAX1 inh-1: 1; DAX1 inh-2: 3.6*; hgDAF-12 ag: 16*; hcDAF12 agonist: 3; hgDAF12 ag: 14*; LXRb DAF12 ctr: 1

What do the screens show for `Cc1cccc(C(=O)CC(=O)c2cc(Cl)ccc2O)c1`?
FXN GAA850 act: -1; DAX1 inh-1: 1

Results for O=C(Cc1ccccc1)Nc1ccc2c(c1)OC1(CCCC1)O2 ?
ssDAF12 agonist: 0; FXN GAA850 act: 2; DAX1 inh-1: 0; DAX1 inh-2: 4; hgDAF-12 ag: 14*; hcDAF12 agonist: 1; hgDAF12 ag: 15*; LXRb DAF12 ctr: 0

How did N#CC1(NC(=O)CSc2nc3ccccc3s2)CCCCC1 do in these assays?
ssDAF12 agonist: 0; FXN GAA850 act: 1; DAX1 inh-1: 0; DAX1 inh-2: 1; hgDAF-12 ag: 1; hcDAF12 agonist: -1

What do the screens show for `Cc1ccc(NC(=O)Nc2cccc(F)c2)nc1`?
ssDAF12 agonist: 0; FXN GAA850 act: 4; DAX1 inh-1: 4.8*; DAX1 inh-2: 1; hgDAF-12 ag: 13*; hcDAF12 agonist: 2; hgDAF12 ag: 14*; LXRb DAF12 ctr: 1

What do the screens show for `O=C(N/N=C/c1ccccc1)C(=O)N/N=C/c1ccccc1`?
ssDAF12 agonist: -1; FXN GAA850 act: -1; DAX1 inh-1: 1; DAX1 inh-2: 0; hgDAF-12 ag: -1; hcDAF12 agonist: -2
